Measurements published in PubChem BioAssay AID651642 (Sanford-Burnham Center for Chemical Genomics, 2012).
Active and inactive are the calls of the source.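 How the source made its calls: active means average half-effect concentration of 10 µM or less in every one of the four cell panels; inactive means the rest.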

Tested on: HL-1
Test: cardiomyocyte survival under oxidative or metabolic stress – cell-based, panel, H9c2 and HL-1, H2O2, 2-deoxyglucose, ATP luminescence, SAR follow-up (AID 651642)
Conditions: H9c2/HL-1 cardiomyocyte 2-deoxyglucose damage, mean of runs, with 2-deoxyglucose

Row | Compound | outcome
1 | CCNC(=O)c1cccc(NC(=O)c2cc(-c3cc(OC)c(OC)c(OC)c3)nc3ccccc23)c1 | active
2 | COc1ccc2c(c1OC)C(=O)N1c3ccccc3C(=O)N(Cc3ccccc3F)C21 (configuration not stated) | active
3 | COc1cc(-c2cc(C(=O)Nc3cccc(C(N)=O)c3)c3ccccc3n2)cc(OC)c1OC | inactive
4 | CCOC(=O)c1cccc(NC(=O)c2cc(-c3cc(OC)c(OC)c(OC)c3)nc3c(Cl)cccc23)c1 | inactive
5 | COc1cc(-c2cc(C(=O)Nc3cccc(C(C)=O)c3)c3cccc(Cl)c3n2)cc(OC)c1OC | inactive
6 | COc1cc(-c2cc(C(=O)Nc3cccc(C(C)=O)c3)c3cc(C)ccc3n2)cc(OC)c1OC | inactive
7 | COc1cccc(CNC(=O)CNC(=O)c2cc(-c3cc(OC)c(OC)c(OC)c3)nc3ccccc23)c1 | inactive
8 | COc1cc(-c2cc(C(=O)Nc3cccc(-c4nn[nH]n4)c3)c3ccccc3n2)cc(OC)c1OC | inactive
9 | COc1cc(-c2cc(C(=O)Nc3cccc(C(C)=O)c3)c3ccc(Cl)cc3n2)cc(OC)c1OC | inactive
10 | CCOC(=O)c1cccc(NC(=O)CNC(=O)c2cc(-c3cc(OC)c(OC)c(OC)c3)nc3ccc(Br)cc23)c1 | active
11 | COc1cc(-c2cc(C(=O)NCC(=O)Nc3ccc(C(C)=O)cc3)c3ccccc3n2)cc(OC)c1OC | inactive
12 | COc1cc(-c2cc(C(=O)Nc3cccc(C(=O)N(C)C)c3)c3ccccc3n2)cc(OC)c1OC | inactive
13 | COc1ccc2c(c1OC)C(=O)N1c3ccccc3C(=O)N(Cc3ccc(C)cc3C)C21 (configuration not stated) | inactive
14 | COc1cc(-c2cc(C(=O)Nc3cccc(C(=O)NCc4ccccc4)c3)c3ccccc3n2)cc(OC)c1OC | active
15 | COc1ccc2c(c1OC)C(=O)N1c3ccccc3C(=O)N(Cc3ccccn3)C21 (configuration not stated) | inactive
16 | COc1cc(-c2cc(C(=O)NCC(=O)Nc3cccc(C(C)=O)c3)c3ccccc3n2)cc(OC)c1OC | active

Row | Compound | outcome
17 | COc1cc(-c2cc(C(=O)Nc3cccc(C(C)=O)c3)c3cc(Br)ccc3n2)cc(OC)c1OC | inactive
18 | COC(=O)CNC(=O)c1cc(-c2cc(OC)c(OC)c(OC)c2)nc2ccccc12 | inactive
19 | COc1cc(-c2cc(C(=O)Nc3cccc(C(C)=O)c3)c3ccccc3n2)cc(OC)c1OC | active
20 | COc1ccc2c(c1OC)C(=O)N1c3ccccc3C(=O)N(Cc3ccncc3)C21 (configuration not stated) | inactive
21 | COC(=O)CNC(=O)c1cccc(NC(=O)c2cc(-c3cc(OC)c(OC)c(OC)c3)nc3ccccc23)c1 | active
22 | COc1cc(-c2cc(C(=O)Nc3cccc(C(=O)NC4CC4)c3)c3ccccc3n2)cc(OC)c1OC | active
23 | CCOC(=O)c1cccc(NC(=O)CNC(=O)c2cc(-c3cc(OC)c(OC)c(OC)c3)nc3ccccc23)c1 | inactive
24 | COc1ccccc1CN1C(=O)c2ccccc2N2C(=O)c3c(ccc(OC)c3OC)C12 (configuration not stated) | active
25 | COc1ccc2nc(-c3cc(OC)c(OC)c(OC)c3)cc(C(=O)NCC(=O)Nc3ccc(C(C)=O)cc3)c2c1 | active
26 | CCOC(=O)c1cccc(NC(=O)c2cc(-c3cc(OC)c(OC)c(OC)c3)nc3ccc(C)cc23)c1 | inactive
27 | CCOC(=O)c1cccc(NC(=O)CNC(=O)c2cc(-c3cc(OC)c(OC)c(OC)c3)nc3ccc(OC)cc23)c1 | active
28 | COc1cc(-c2cc(C(=O)NCC(=O)Nc3ccc(C(C)=O)cc3)c3cc(C)ccc3n2)cc(OC)c1OC | active
29 | COc1cc(-c2cc(C(=O)NCC(=O)Nc3cccc(C(C)=O)c3)c3cc(F)ccc3n2)cc(OC)c1OC | active
30 | COc1ccc2c(c1OC)C(=O)N1c3ccccc3C(=O)N(Cc3ccccc3)C21 (configuration not stated) | inactive
31 | COc1ccc2c(c1OC)C(=O)N1c3ccccc3C(=O)N(Cc3cccc(Cl)c3Cl)C21 (configuration not stated) | active
32 | COc1ccc2nc(-c3cc(OC)c(OC)c(OC)c3)cc(C(=O)NCC(=O)Nc3cccc(C(C)=O)c3)c2c1 | active
